Screens: PubChem BioAssay, National Center for Advancing Translational Sciences (NCATS)
DT40 TDP1 CPT – growth inhibition of DT40 Tdp1-/-;hTDP1 cells with camptothecin (screen for TDP1 inhibitors) | chicken DT40 Tdp1-/-;hTDP1 cells + 20 nM CPT, ATP luminescence, 48 h | Potency, µM (doses to about 46.2 µM), for the others: at the highest dose activity change, negative = growth inhibition, actives largely listed as inhibitors | 420,000 compounds, 12% hits; also: nearly all actives have a fitted effect of over 55% in size
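Chicken DT40 Tdp1-/- cells stably complemented with human TDP1 were seeded at 400 cells/well in medium containing 20 nM camptothecin, exposed to pin-transferred compounds, and grown at 37 °C for at least 48 hr. Viability was read as ATP luminescence.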
RORg inh – inhibitors of mouse ROR gamma transcriptional activity. 310,000 compounds, 5.4% hits. Drosophila S2 Gal4-RORgamma UAS-luciferase reporter, 20 h. Potency, µM (doses to about 53.6 µM), for inactives: top-dose activity change, negative = inhibition, most hits filed as inhibitors. P51450; also: nearly all actives have a fitted effect of over 60% in size
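A Gal4/UAS one-hybrid system in insect cells: metallothionein-promoter Gal4–ROR gamma fusion plus Photinus luciferase reporter. Copper sulfate 700 uM final, 20 hr ambient incubation, luminescent detection after 10 min with reagent.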
TDP1 cell noCPT – qHTS for Inhibitors of human tyrosyl-DNA phosphodiesterase 1 (TDP1): qHTS in cells in absence of CPT; DT40 Tdp1-/- hTDP1 cells, no CPT, ATP luminescence, 48 h; Potency, µM (series often up to 46.2 µM), for the others: top-dose activity change, negative = growth inhibition, hits mostly inhibitors; 420,000 compounds, 15% hits; AID 686978, 2013; also: nearly all actives have a fitted effect of over 55% in size
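Chicken DT40 Tdp1-/- cells stably complemented with human TDP1 were seeded at 400 cells/well with DMSO in place of 20 nM camptothecin. After compound pinning, cells grew at least 48 hr at 37 °C; viability read by CellTiter-Glo luminescence.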
ELG1 DNA repair – blocks ELG1-dependent DNA repair in HEK293T cells. HEK293T ELG1-luciferase reporter, luminescence, 16 h; DNA damage induced by 5-fluorouridine. Potency, µM (highest dose often 46.1 µM), for the others: at the highest dose activity change, negative = inhibition, hits mostly inhibitors. 330,000 compounds, 2.3% hits; also: nearly all actives have a fitted effect of over 55% in size
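Quantitative HTS, concentration-response format. 2,000 cells/well co-treated with 5-fluorouridine and compound, 16 hr in 5% CO2 at 37 °C; ONE-Glo luminescence read after 30 min.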
Gal4-VP16 FLuc – inhibits Gal4-VP16 luciferase reporter, ROR gamma counter-screen. Potency, µM (series often up to 53.6 µM), without a hit: at the highest dose activity, negative = inhibition, usual class: inhibitors. 310,000 compounds, 3.5% hits. Drosophila S2 Gal4-VP16 UAS-luciferase, luminescence, 20 h;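 also: Gal4-VP16 expression switched on by copper sulfate through the metallothionein promoter; nearly all actives have a fitted effect of over 50% in size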
ALOX12 inh – inhibitors of human 12S-lipoxygenase ALOX12; P18054; purified 12hLO, xylenol orange hydroperoxide absorbance; Potency, µM (series often up to 108 µM), inactives show at the top dose activity change, negative = inhibition, actives largely listed as inhibitors; 580,000 compounds, 1.1% hits; AID 1671190
Target sequence (P18054 whole entry, looked up): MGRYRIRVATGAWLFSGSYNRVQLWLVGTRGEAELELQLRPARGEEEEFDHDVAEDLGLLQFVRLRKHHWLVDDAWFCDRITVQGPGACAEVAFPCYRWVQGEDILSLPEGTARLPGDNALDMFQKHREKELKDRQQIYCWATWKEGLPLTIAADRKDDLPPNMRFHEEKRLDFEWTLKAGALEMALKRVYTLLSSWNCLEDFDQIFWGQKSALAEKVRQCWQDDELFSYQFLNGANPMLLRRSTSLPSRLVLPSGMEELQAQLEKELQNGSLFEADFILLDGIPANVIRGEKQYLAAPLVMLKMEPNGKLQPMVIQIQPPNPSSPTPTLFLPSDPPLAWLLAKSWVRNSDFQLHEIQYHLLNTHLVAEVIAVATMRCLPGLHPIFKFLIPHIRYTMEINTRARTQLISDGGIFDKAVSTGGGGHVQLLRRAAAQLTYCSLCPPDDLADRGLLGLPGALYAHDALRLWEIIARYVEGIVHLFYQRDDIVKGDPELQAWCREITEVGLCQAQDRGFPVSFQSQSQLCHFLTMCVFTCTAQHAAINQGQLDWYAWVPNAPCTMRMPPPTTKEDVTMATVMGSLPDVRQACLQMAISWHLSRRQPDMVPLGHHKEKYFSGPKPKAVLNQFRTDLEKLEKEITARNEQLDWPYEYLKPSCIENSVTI
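Hydroperoxide product was detected by ferrous iron/xylenol orange as the 573 to 405 nm absorbance ratio. Arachidonic acid at 40 uM (final) was turned over for 30 min at room temperature by 150 nM human 12hLO, pH 7.0 Hepes buffer, after 15 min compound preincubation.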
Active calls of the source: *; [ ] = remark or other dose. These entries were drawn from the full list. Calls follow the shape of the dose curve; as a rule, active = well fitted curve in the direction sought with a large enough effect; inconclusive = small, poorly fitted or top-dose-only effect, or another doubt; inactive = no such curve, though single readings can be large; an effect the other way counts as inactive or inconclusive. % is scaled to controls: 0 for no effect and ±100 for the full control effect; potency is read from the fitted curve at half-maximal effect.

O=C(C1CC1)N1CCC(c2noc(-c3ccccn3)n2)C1 (centres undefined) was read as ALOX12 inh 11.6%.
For CC(C)CNc1nc(-c2ccc(S(=O)(=O)N3CCCCCC3)cc2)cs1 the results were ALOX12 inh -5.9%.
For COc1cc2c(cc1OC)C(CNC(=O)C=Cc1cc(OC)c(OC)c(OC)c1)C2 (centres undefined) the results were DT40 TDP1 CPT inconclusive, TDP1 cell noCPT 18.4µM* and ALOX12 inh 12.4%.
`CCOCC(=O)N1CCN(c2cccc(Cl)c2)CC1` gave DT40 TDP1 CPT -11.0%, RORg inh 4.0%, TDP1 cell noCPT inconclusive, ELG1 DNA repair -3.5%, Gal4-VP16 FLuc 15.1%[10 µM] and ALOX12 inh -1.8%.
Screening Cn1c(=O)c2c(nc(CN3CCN(Cc4ccccc4)CC3)n2Cc2ccc(F)cc2)n(C)c1=O returned DT40 TDP1 CPT inconclusive, RORg inh 16.2%, TDP1 cell noCPT inconclusive, ELG1 DNA repair inconclusive, Gal4-VP16 FLuc -1.5% and ALOX12 inh 5.2%.
`Cc1ccc(S(=O)(=O)CCC(=O)Nc2nccs2)cc1` gave DT40 TDP1 CPT -9.8%, RORg inh 5.1%, TDP1 cell noCPT inconclusive, ELG1 DNA repair -4.7%, Gal4-VP16 FLuc -5.3% and ALOX12 inh 17.5%.
